PubChem BioAssay (NCATS)
Several values for one entry are separate records, joined by “and”; a condition that tells them apart may be missing. Equal values may be shown once. Inconclusive results are not listed. Activity calls are given as the source filed them. Unless noted, calls come from the whole dose curve; as a rule, active = well fitted curve in the direction sought with a large enough effect; inconclusive = small, poorly fitted or top-dose-only effect, or another doubt; inactive = no such curve, though single readings can be large; an effect the other way counts as inactive or inconclusive.

Legend:
[1] = test system: PA-1; experiment: Primary qHTS to identify gynecologic anti-cancer compounds using libraries of approved drugs and bioactive compounds (AID 1345084); conditions: Gynecologic cancer cell panel viability, ATPlite luminescence, 48 h; series mostly up to 57.5 µM; note: nearly all actives have a fitted effect of over 55% in size; note: potency is the fitted concentration of half-maximal effect
How it was run: (§1)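 Cytotoxicity screen measuring ATP content by luciferase luminescence. Each compound is applied at five concentrations for 48 h at 37 C with 5% CO2.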

[2] = test system: SKOV3; experiment: as above; conditions: Gynecologic cancer cell panel viability, ATPlite luminescence, 48 h; series mostly up to 57.5 µM
How it was run: as §1

[3] = test system: Tov-21-G; experiment: as above; conditions: Gynecologic cancer cell panel viability, ATPlite luminescence, 48 h; series mostly up to 57.5 µM
How it was run: as §1

[4] = test system: Tov112D; experiment: as above; conditions: Gynecologic cancer cell panel viability, ATPlite luminescence, 48 h; series mostly up to 57.5 µM
How it was run: as §1

[5] = Drug repurposing screens with cells derived from glioblastoma tumor samples (AID 1345199); conditions: GBM patient neurospheres viability, ATP luminescence, 48 h; note: nearly all actives have a fitted effect of over 40% in size; note: potency is the fitted concentration of half-maximal effect; for activity, negative = cell killing: % is set by controls: 0 for no effect and ±100 for the full control effect
How it was run: (§2)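 Four patient lines of CD133+ GBM neurospheres were screened at several concentrations; hits were retested in those lines plus three slower-growing GBM lines, using 48-hour treatment and ATP-based viability.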

[6] = test system: astro; experiment: as above; conditions: viability, ATP luminescence, 48 h; series mostly up to 45.9 µM
How it was run: as §2

[7] = target: Nuclear receptor subfamily 1 group I member 2 (Rattus norvegicus) (UniProt Q9R1A7); experiment: qHTS assay for small molecule activators of the rat pregnane X receptor (rPXR) signaling pathway (AID 651751; call rule not given here; note: 0% is about no effect); conditions: rPXR reporter cells, luciferase (One-Glo), 24 h
[8] = qHTS assay for small molecule activators of the human pregnane X receptor (PXR) signaling pathway (AID 720659; call rule not given here; note: 0% is about no effect)
[9] = qHTS assay to identify inhibitors of the type 1 interferon - major histocompatibility complex class I in skeletal muscle: Counter screen cell viability and HiBit confirmation (AID 1347412); conditions: iHSKM muscle cells + IFN-b, HiBiT or CellTiter-Glo, 24 h; Potency: HiBiT unless noted; Viability, at 45.9 µM (top of the series); note: % is set by controls: 0 for no effect and ±100 for the full control effect; nearly all actives have a fitted effect of over 60% in size
How it was run: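 Luminescence read-out: Nano-Glo HiBiT lytic signal from C-terminally HiBiT-tagged HLA-B in CRISPR-edited human myoblasts, plus CellTiter Glo ATP as viability counter screen. IFN-beta 4.0 ng/ml; 24 hrs treatment at 37 C, 5% CO2.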

[10] = at 45.9 µM (top of the series), tumour line B
[11] = at 45.9 µM (top of the series), tumour line D
[12] = at 46 µM (top of the series), tumour line A
[13] = at 46.1 µM (top of the series), tumour line C
[14] = at 20 µM (top of the series), tumour line C
[15] = at 21.2 µM (top of the series), tumour line B
[16] = at 21.2 µM (top of the series), tumour line D
[17] = at 21.3 µM (top of the series), tumour line A

Nuclear receptor subfamily 1 group I member 2 (Rattus norvegicus), sequence (Q9R1A7 whole entry, looked up): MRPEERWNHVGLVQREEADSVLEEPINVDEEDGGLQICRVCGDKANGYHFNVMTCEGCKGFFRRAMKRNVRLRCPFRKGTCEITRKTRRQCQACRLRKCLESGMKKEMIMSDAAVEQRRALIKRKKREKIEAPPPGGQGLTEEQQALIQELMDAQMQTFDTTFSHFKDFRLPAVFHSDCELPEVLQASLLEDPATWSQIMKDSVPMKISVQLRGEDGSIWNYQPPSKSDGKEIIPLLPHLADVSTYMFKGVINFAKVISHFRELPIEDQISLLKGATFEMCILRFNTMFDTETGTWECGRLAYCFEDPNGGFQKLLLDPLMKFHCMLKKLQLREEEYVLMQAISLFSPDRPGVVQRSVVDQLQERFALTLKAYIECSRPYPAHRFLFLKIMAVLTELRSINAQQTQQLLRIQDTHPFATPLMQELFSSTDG

CN(C)CC/C=C1/c2ccccc2COc2ccc(CC(=O)O)cc21
inactive: Potency [1] | Potency [2] | Potency [3] | Potency [4] | activity, negative = cell killing [5, 10] -11.5% | activity, negative = cell killing [5, 11] 1.66% | activity, negative = cell killing [5, 12] -15.4% | activity, negative = cell killing [5, 13] 4.5% | Potency [6]

O=C(O)CCCCC(=O)O
inactive: Potency [1] | Potency [2] | Potency [3] | Potency [4] | activity, negative = cell killing [5, 10] 11.6% | activity, negative = cell killing [5, 11] -7.89% | activity, negative = cell killing [5, 12] -0.455% | activity, negative = cell killing [5, 13] 0.572% | Potency [6] | max response [7] -0.0429% | outcome [8]

C[C@]12CCC(=O)C=C1CC[C@H]1[C@@H]3CC[C@](O)(C(=O)CO)[C@@]3(C)C[C@H](O)[C@@]12F
inactive: Potency [1] | Potency [2] | Potency [3] | Potency [4] | activity, negative = cell killing [5, 10] -5.55% and -2.43% | activity, negative = cell killing [5, 11] -21.3% and -14.3% | activity, negative = cell killing [5, 12] -18.5% and -26.2% | activity, negative = cell killing [5, 13] -25.3% and 1.15% | Potency [6] | Potency [9]

CC1(C)O[C@@H]2[C@@H](CO[C@@]3(COS(N)(=O)=O)OC(C)(C)O[C@@H]23)O1
inactive: Potency [1] | Potency [2] | Potency [3] | Potency [4] | activity, negative = cell killing [5, 10] 2.05% | activity, negative = cell killing [5, 11] -22.3% | activity, negative = cell killing [5, 12] -14.9% | activity, negative = cell killing [5, 13] -2.36% | Potency [6]

C[C@]12C=CC(=O)C=C1[C@@H](F)C[C@@H]1[C@@H]2[C@@H](O)C[C@@]2(C)[C@H]1CC[C@]2(O)C(=O)CO
inactive: Potency [1] | Potency [2] | Potency [3] | Potency [4] | activity, negative = cell killing [5, 10] -7.25% and -6.51% | activity, negative = cell killing [5, 11] -13.8% and -3.47% | activity, negative = cell killing [5, 12] -18% | activity, negative = cell killing [5, 13] -19.6% and -9.59% | Potency [6] | Potency [9]

c1ccc(CNCCNCc2ccccc2)cc1
inactive: Potency [1] | Potency [2] | Potency [3] | Potency [4] | activity, negative = cell killing [5, 10] -9.72% | activity, negative = cell killing [5, 11] -12.2% | activity, negative = cell killing [5, 13] -25.1% | Potency [6]
active: Potency ([5]; tumour line A) 22.4 µM

CN=C(NC#N)Nc1ccc(C2=NNC(=O)CC2C)cc1 (stereo unspecified)
inactive: Potency [1] | Potency [2] | Potency [3] | Potency [4] | activity, negative = cell killing [5, 10] -9.56% | activity, negative = cell killing [5, 11] 17.5% | activity, negative = cell killing [5, 12] -26.1% | activity, negative = cell killing [5, 13] -22.3% | Potency [6]

CCCC(=O)O[C@]1(C(=O)CO)CC[C@H]2[C@@H]3CCC4=CC(=O)CC[C@]4(C)[C@H]3[C@@H](O)C[C@@]21C
inactive: Potency [1] | Potency [2] | Potency [3] | Potency [4] | activity, negative = cell killing [5, 10] 1.95% | activity, negative = cell killing [5, 11] -21.3% | activity, negative = cell killing [5, 12] -2.7% | activity, negative = cell killing [5, 13] 6.32% | Potency [9]

C[C@H](O)C(=O)Nc1c(I)c(C(=O)NC(CO)CO)c(I)c(C(=O)NC(CO)CO)c1I
inactive: Potency [1] | Potency [2] | Potency [3] | Potency [4] | activity, negative = cell killing [5, 14] 2.37% | activity, negative = cell killing [5, 15] -6.73% | activity, negative = cell killing [5, 16] -12.3% | activity, negative = cell killing [5, 17] -8% | Potency [6]

CC1(C)OC[C@@H](COC(=O)CCc2ccc(OC[C@@H](O)CNCCNC(=O)N3CCOCC3)cc2)O1
inactive: Potency [1] | Potency [2] | Potency [3] | Potency [4] | activity, negative = cell killing [5, 10] -1.97% and -1.33% | activity, negative = cell killing [5, 11] -8.36% and -5.13% | activity, negative = cell killing [5, 13] 1.06% and -5.37% | Potency [6]

CCCC(=O)Nc1ccc(OCC(O)CNC(C)C)c(C(C)=O)c1 (stereo unspecified)
inactive: Potency [1] | Potency [2] | Potency [3] | Potency [4] | activity, negative = cell killing [5, 14] -9.42% | activity, negative = cell killing [5, 15] -3.87% | activity, negative = cell killing [5, 16] 11% | Potency [6]

CCCCCCc1ccc(O)cc1O
active: Potency ([5]; tumour line A) 10 µM
inactive: Potency [1] | Potency [2] | Potency [3] | Potency [4] | activity, negative = cell killing [5, 10] -28.1% | activity, negative = cell killing [5, 13] -19.2% | max response [7] -4.98% and -0.286% | outcome [8]

COc1cc(N)c(Cl)cc1C(=O)NC1CCN(CCCOc2ccc(F)cc2)CC1OC (stereo unspecified)
active: Potency ([5]; tumour line A) 5.62 µM
inactive: Potency [1] | Potency [2] | Potency [3] | Potency [4] | activity, negative = cell killing [5, 14] -1.31% | activity, negative = cell killing [5, 15] -11.4% | Potency [6]

O=C(OCC(O)CO)c1ccccc1Nc1ccnc2cc(Cl)ccc12 (stereo unspecified)
inactive: Potency [1] | Potency [2] | Potency [3] | Potency [4] | activity, negative = cell killing [5, 14] 1.49% | activity, negative = cell killing [5, 15] -17% | Potency [6]

CCN(CCCc1ccccc1)CCCc1ccccc1
active: Potency ([5]; tumour line A) 5.01 µM
inactive: Potency [1] | Potency [2] | Potency [3] | Potency [4] | activity, negative = cell killing [5, 14] -18.9% | activity, negative = cell killing [5, 15] 2.05% | Potency [6]

C#C[C@]1(OC(C)=O)CC[C@H]2[C@@H]3CCC4=C[C@@H](OC(C)=O)CC[C@@H]4[C@H]3CC[C@@]21C
inactive: Potency [1] | Potency [2] | Potency [3] | Potency [4] | activity, negative = cell killing [5, 13] -26.2% | Potency [6]
active: Potency ([5]; tumour line A) 10 µM | Potency ([5]; tumour line D) 17.8 µM

COc1c2occc2c(OC)c2c(=O)cc(C)oc12
inactive: Potency [1] | Potency [2] | Potency [3] | Potency [4] | activity, negative = cell killing [5, 14] -11.9% | activity, negative = cell killing [5, 15] -15.3% | activity, negative = cell killing [5, 16] -6.87% | Potency [6]

CCCCOc1ccc(OCCCN2CCOCC2)cc1
inactive: Potency [1] | Potency [2] | Potency [3] | Potency [4] | activity, negative = cell killing [5, 14] -6.83% | Potency [6]
active: Potency ([5]; tumour line A) 4.47 µM

CN(C)CCOc1ccccc1Cc1ccccc1
inactive: Potency [1] | Potency [2] | Potency [3] | Potency [4] | activity, negative = cell killing [5, 10] -0.223% | activity, negative = cell killing [5, 11] -22.7% | activity, negative = cell killing [5, 13] -17.3% | Potency [6]

CCC(=O)c1c(O)cc(O)cc1O
inactive: Potency [1] | Potency [2] | Potency [3] | Potency [4] | activity, negative = cell killing [5, 10] -0.713% | activity, negative = cell killing [5, 11] -16.2% | activity, negative = cell killing [5, 13] -2.44% | Potency [6]

C#C[C@]1(O)CC[C@H]2[C@@H]3CCC4=CC(=O)CC[C@@H]4[C@H]3CC[C@@]21C
inactive: Potency [2] | Potency [3] | Potency [4] | activity, negative = cell killing [5, 10] -9.83% | activity, negative = cell killing [5, 11] 3.81% | activity, negative = cell killing [5, 13] -18.8% | Potency [6]
active: Potency [1] 17.8 µM

CC(=O)OCC(=O)[C@@]12OC(C)(C)O[C@@H]1C[C@H]1[C@@H]3C[C@H](F)C4=CC(=O)C=C[C@]4(C)[C@@]3(F)[C@@H](O)C[C@@]12C
inactive: Potency [1] | Potency [2] | Potency [3] | Potency [4] | activity, negative = cell killing [5, 14] -14.9% | activity, negative = cell killing [5, 15] -15.5% | activity, negative = cell killing [5, 17] -1.98% | Potency [9]

Cc1cc(O)c(C(C)C)cc1Cl
inactive: Potency [1] | Potency [2] | Potency [3] | Potency [4] | activity, negative = cell killing [5, 10] -5.69% | activity, negative = cell killing [5, 11] -7.04% | activity, negative = cell killing [5, 13] 8.96% | Potency [6]
